Results on 23 molecules are retold here after PubChem BioAssay (Tox21).

“And” between values parts separate entries of the source, which are not always exact repeats. Identical values can stand only once. Results filed as inconclusive are left out. Entries that show only a call come without a potency. More than one record can exist for a structure, and the calls need not agree. The source made the active and inactive calls. Calls come from the whole dose curve; as a rule, active = well fitted cell-killing curve with a large enough effect in the repeat runs; inconclusive = weak or mixed curves, or effect the other way; inactive = no such curve, though single readings can be large or run the other way.
Potency is the fitted concentration of half-maximal effect.

This assay in a line: qHTS assay to identify small molecule agonists of the RXR signaling pathway - cell viability counter screen (AID 1159529). Note: nearly all actives have a fitted effect of over 50% in size. The settings on record: RXR-alpha-bla HEK293T viability, CellTiter-Glo, 16 h; series mostly up to 76.8 µM. In outline: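 CellTiter-Glo luminescence gave viability in the wells also read for beta-lactamase. Cells (RXR-alpha-UAS-bla HEK 293T, 2% charcoal-stripped FBS medium) had 5 hr plating, then 16 hr compound exposure at 37 C; tetraoctyl ammonium bromide served as positive control.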
Background: Quantitative high-throughput screening tests each substance at several concentrations.
As for `COc1ccc(O)c(C(C)(C)C)c1`, the Potency result is “inactive”.

Regarding `Cc1ccc([N+](=O)[O-])cc1`, the Potency result was “inactive”.

As for `CCNCC`, the Potency entry is “inactive”.

Take `O=C1CCCO1`: the Potency result is “inactive”.

Take `CN(C)c1nc(=O)n(C2CCCCC2)c(=O)n1C`: the Potency result is “inactive”.

Take `CS(=O)(=O)NC(=O)c1cc(Oc2ccc(C(F)(F)F)cc2Cl)ccc1[N+](=O)[O-]`: the Potency result is “inactive”.

`C[C@]12CC[C@H]3[C@@H](CCC4=CC(=O)CC[C@@H]43)[C@@H]1CC[C@@H]2O`: the Potency result is “inactive”.

On to `O=C1C(Cl)=C(Cl)C(=O)c2ccccc21`, for which the Potency was 12.3 µM (active) and 17.4 µM (active).

For the molecule `ClCC(Cl)CCl`, the Potency entry was “inactive”.

With `COP(=S)(OC)Oc1ccc(S(=O)(=O)N(C)C)cc1`, the Potency result was “inactive”.

`CC(C)(C#N)N=NC(C)(C)C#N`: the Potency result was “inactive”.

Take `CC(C)(c1ccccc1)c1ccc(O)c(C(C)(C)c2ccccc2)c1`: the Potency was 13.7 µM (active) and 15.5 µM (active).

As to `O=[N+]([O-])/N=C1\NCCN1Cc1ccc(Cl)nc1`, the Potency entry is “inactive”.

With `N#Cc1cccnc1`, the Potency entry is “inactive”.

On to `[Cl-].[Cl-].[Cl-].[Fe+3]`, for which the Potency entry is “inactive”.

Regarding `Clc1cccc(C(Cl)(Cl)Cl)n1`, the Potency result is “inactive”.

Turning to `CC(O)CN(CC(C)O)CC(C)O` (stereo not drawn), the Potency entry is “inactive”.

As to `COc1ccc(CO)cc1`, the Potency entry was “inactive”.

In the case of `CC(C)(c1ccc(OCC2CO2)cc1)c1ccc(OCC2CO2)cc1` (stereo not drawn), the Potency is 49.6 µM (active) and inactive.

Turning to `COP(=O)(NC(C)=O)SC` (stereo not drawn), the Potency entry was “inactive”.

With `CCCCOC(=O)COC(=O)c1ccccc1C(=O)OCCCC`, the Potency result was “inactive”.

As to `CC(C)Nc1ccc(Nc2ccccc2)cc1`, the Potency is 19.4 µM (active) and 21.9 µM (active).

`CC[n+]1c(-c2ccccc2)c2cc(N)ccc2c2ccc(N)cc21`: the Potency entry is “inactive”.
